The text below walks through data of PubChem BioAssay AID488849 (National Center for Advancing Translational Sciences (NCATS), 2010).

Where “and” joins values, the source holds several entries; their conditions need not be identical. Equal values may be shown once. Results filed as inconclusive are left out. Calls of active or inactive are those of the source. Calls come from the whole dose curve; as a rule, active = well fitted activation curve with a large enough effect; inconclusive = small, poorly fitted or top-dose-only effect; inactive = flat fitted curve, though single readings scatter.

Chain of Lysosomal acid glucosylceramidase (Homo sapiens) (P04062 whole entry, looked up): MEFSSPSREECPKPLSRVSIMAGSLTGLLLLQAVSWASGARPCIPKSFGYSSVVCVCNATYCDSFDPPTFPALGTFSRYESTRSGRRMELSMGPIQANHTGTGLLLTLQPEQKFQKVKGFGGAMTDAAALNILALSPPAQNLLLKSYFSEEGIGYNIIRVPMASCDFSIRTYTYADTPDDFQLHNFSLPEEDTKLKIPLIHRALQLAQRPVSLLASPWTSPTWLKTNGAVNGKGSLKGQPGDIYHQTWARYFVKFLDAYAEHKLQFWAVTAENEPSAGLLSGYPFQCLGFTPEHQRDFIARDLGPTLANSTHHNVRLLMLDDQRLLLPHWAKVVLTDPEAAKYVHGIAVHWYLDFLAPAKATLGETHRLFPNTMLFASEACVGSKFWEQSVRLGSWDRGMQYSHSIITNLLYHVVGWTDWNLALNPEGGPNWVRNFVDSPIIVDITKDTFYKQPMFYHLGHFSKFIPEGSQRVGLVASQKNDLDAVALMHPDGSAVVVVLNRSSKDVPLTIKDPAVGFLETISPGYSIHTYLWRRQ

In the assay the target is Lysosomal acid glucosylceramidase (Homo sapiens) (UniProt P04062). The assay is described as follows: qHTS Assay for Inhibitors and Activators of N370S glucocerebrosidase as a Potential Chaperone Treatment of Gaucher Disease: Activity in Non-Mutant Spleen Confirmation for Probe SAR. The conditions noted are these: human spleen homogenate, 4-MU-beta-glucoside fluorescence; series mostly up to 57.5 µM. The source says:
NIH Chemical Genomics Center [NCGC] NIH Molecular Libraries Probe Production Centers Network [MLPCN] MLPCN Grant: MH086442-01 Assay Submitter (PI): Wei Zheng Glucocerebrosidase (GC) catalyzes the hydrolysis of beta-glucocerebroside to glucose and ceramide in lysosomes. Mutations in the glucocerebrosidase gene result in Gaucher disease, an autosomal recessive lysosomal storage disorder. Many of the mutations encountered in patients with Gaucher disease are missense alterations that may cause misfolding, decreased stability and/or mistrafficking of this lysosomal protein. […] These inhibitors include iminosugar analogs and three non-iminosugar inhibitors identified from a previous HTS of 62,000 compounds with the wild type recombinant enzyme. However, the enhancement of enzyme activity by the chaperone action of an enzyme inhibitor must be balanced against the direct inhibition of the enzyme. An enzyme activator could also function as a chaperone by binding to the enzyme and helping to correct its misfolding and mistrafficking. While activators for GC have not yet been identified, they may have better therapeutic potential than inhibitors. Therefore the discovery and development of chemical activators may provide a new strategy for the chaperone therapy. We have optimized a new assay using N370S mutant GC derived from the spleen of a Gaucher patient. […] In addition, the MLPCN compound library has expanded, which increases the chance of finding new and better probes. This confirmation assay tests for compound activity in spleen homogenate containing wildtype enzyme.
NCGC Assay Protocol Summary: This is a fluorogenic enzyme assay with 4-methylumbelliferyl-beta-D-glucopyranoside as the substrate and wildtype glucocerebrosidase from human spleen homogenate as the enzyme preparation. Upon the hydrolysis of this fluorogenic substrate, the resulting product, […] which can be detected by a standard fluorescence plate reader. Data were normalized to the controls for basal activity (without enzyme) and 100% activity (with enzyme). The AC50 values were determined from concentration-response data modeled with the standard Hill equation. Assay buffer: 50 mM citric acid (titrated with potassium phosphate to pH 5.0), 100 mM potassium chloride, 10 mM sodium chloride, 1 mM magnesium chloride, 0.01% Tween-20. 1536-well assay protocol: (1) Add 2 ul/well of spleen homogenate (27 ug final) (2) Add 23 nL compounds in DMSO solution. The final titration was 0.5 nM to 58 uM. (3) Add 2 ul of substrate (1 mM final) (4) Incubate at 37C for 40 min. (5) Add 2 ul stop solution (1M NaOH and 1M Glycine mixture, pH 10) (6) Detect the assay plate in a ViewLux plate reader (PerkinElmer) with Ex=365 nm and Em=440nm. Keywords: Glucocerebrosidase, beta-glucosidase, Gaucher Disease, pharmacological chaperone, chaperone therapy, high throughput screening, glucocerebrosidase inhibitor, MLSMR, MLSCN, NIH Roadmap, qHTS and NCGC
(qHTS replaces the single test concentration by a dilution series.)
With `C#Cc1ccc(NC(=O)c2cnn3c(C)cc(C)nc23)cc1`, the Potency is 0.41 µM (active).

In the case of `Cc1cc(C)n2ncc(C(=O)Nc3ccc4c(c3)OCO4)c2n1`, the Potency was 13 µM (active).

As for `Cc1cc(C)n2ncc(C(=O)Nc3ccc4c(c3)OCCO4)c2n1`, the Potency is 13 µM (active).

For `COc1ccc(NC(=O)c2cnn3c(C)cc(C)nc23)cc1OC`, the Potency result is “inactive”.

Consider `Cc1cc(C)n2ncc(C(=O)Nc3ccncc3)c2n1`, for which the Potency result is “inactive”.

Turning to `Cc1cc(C)n2ncc(C(=O)Nc3ccc(S(C)(=O)=O)cc3)c2n1`, the Potency entry is “inactive”.

As to `Cc1cc(C)n2ncc(C(=O)Nc3ccc(C)c(C)c3)c2n1`, the Potency was 4.11 µM (active).

Take `CC(=O)Nc1ccccc1NC(=O)c1cnn2c(C)cc(C)nc12`: the Potency result is “inactive”.

For the compound `Cc1cc(C)n2ncc(C(=O)Nc3cccc(C#N)c3)c2n1`, the Potency entry is “inactive”.

As for `Cc1cc(C)n2ncc(C(=O)NC(C)C)c2n1`, the Potency entry was “inactive”.

For the compound `Cc1cc(C)n2ncc(C(=O)Nc3ccc(C(F)(F)F)cc3)c2n1`, the Potency was 1.46 µM (active).

As to `CCc1ccc(NC(=O)c2cnn3c(C)cc(C)nc23)cc1`, the Potency is 2.91 µM (active).

As to `Cc1cccc(NC(=O)c2cnn3c(C)cc(C)nc23)c1`, the Potency is 8.19 µM (active).

With `Cc1cc(C)n2ncc(C(=O)Nc3ccc(Br)cc3)c2n1`, the Potency was 2.06 µM (active).

Regarding `CC(=O)Nc1ccc(NC(=O)c2cnn3c(C)cc(C)nc23)cc1`, the Potency entry was “inactive”.

Take `Cc1cc(C)n2ncc(C(=O)N3CCCC3)c2n1`: the Potency result was “inactive”.

Take `Cc1cc(C)n2ncc(C(=O)Nc3ccc4c(c3)CCC4)c2n1`: the Potency is 2.91 µM (active).

For the compound `CNC(=O)c1cnn2c(C)cc(C)nc12`, the Potency entry was “inactive”.

Take `COc1ccc(NC(=O)c2cnn3c(C)cc(C)nc23)cc1`: the Potency is 20.6 µM (active).

For `O=C(Nc1ccccc1Sc1ccccc1)c1cnn2c1NC(=C1CC1)C=C2C(F)F`, the Potency is 4.61 µM (active).

`Cc1ccc(NC(=O)c2cnn3c(C)cc(C)nc23)cc1`: the Potency is 3.26 µM (active).

For `Cc1ccc(NC(=O)c2cnn3c(C)cc(C)nc23)c(C)c1`, the Potency is 8.19 µM (active).

Regarding `Cc1cc(C)n2ncc(C(=O)NC3CCC(C(C)(C)C)CC3)c2n1` (stereo not drawn), the Potency was 11.6 µM (active) and 2.06 µM (active).
